According to PubChem BioAssay (Tox21):
Values joined by “and” are separate entries in the source; they are usually repeats but may differ in a detail not shown here. Equal entries are not always repeated. Inconclusive results are not listed. Entries that show only a call come without a potency. Values without a mark were called inactive. Active and inactive are the calls of the source. The call rests on the fitted dose curve.

Test: qHTS assay to identify small molecule agonists of the endoplasmic reticulum stress response signaling pathway - cell viability counter screen (AID 1159517); further: nearly all actives have a fitted effect of over 50% in size
Conditions: ESRE-bla HeLa viability, CellTiter-Glo luminescence, 5 h; series mostly up to 61 µM; activity change, negative = cytotoxicity: at the top concentration
Excerpt: U.S. Tox21 Program National Center for Advancing Translational Sciences [NCATS] NIH Chemical Genomics Center [NCGC] U.S. Environmental Protection Agency [EPA] National Institutes of Environmental Health Sciences [NIEHS] National Toxicology Program [NTP] U.S. Food and Drug Administration [FDA] Tox21 Assay Overview: Endoplasmic Reticulum (ER) plays an important role in cellular signaling, protein folding/maturation, stress response, lipid biosynthesis, calcium storage and release etc. Under stress conditions, proteins in ER misfold or unfold, and leading to the expression of ER stress responsive genes. ER stress has been associated with a variety of pathophysiological conditions such as cancer, inflammation, neurodegenerative diseases, diabetes, ischemic heart disease etc. To identify the compounds that induce ER stress response, an ER stress reporter cell line, CellSensor ESRE-bla HeLa (Life Technologies, Carlsbad, CA) containing a beta-lactamase reporter gene under control of the Endoplasmic reticulum Stress Response Element (ESRE) was used to screen Tox21 10K compound library. The cytotoxicity of the Tox21 compound library against the ESRE-bla HeLa cell line was tested in parallel by measuring cell viability using the CellTiter-Glo assay in the same wells.
Tox21 Assay Protocol Summary: ESRE-bla HeLa cells were dispensed at 1,500 cells/6 uL of assay medium per well into black wall/clear-bottom 1536-well plates using a Multidrop Combi (ThermoFisher Scientific, Waltham, MA) dispenser. After the assay plates were incubated at 37 C and 5% CO2 for an overnight, 23 nL of compounds dissolved in DMSO, positive controls or DMSO only was transferred to the assay plate by a Pintool station (Kalypsys, San Diego, CA). The assay plates were incubated at 37 C and 5% CO2 for 5 hr. One uL of LiveBLAzer B/G FRET substrate (Life Technologies) was added using a FRD (Flying Reagent Dispenser, Aurora Discovery, San Diego, CA) and the plates were incubated at room temperature for 2 hr. Fluorescence intensity (405 nm excitation, 460 nm and 530 nm emissions) was measured using an Envision plate reader (PerkinElmer, Shelton, CT). For cytotoxicity, 4 ul/well of CellTiter-Glo reagent was added into the assay plates using an FRD. After 30 min incubation at room temperature, the luminescence intensity was measured using a ViewLux plate reader (PerkinElmer).
Potency means the concentration at half of the fitted maximal effect.

Compound | Potency | activity change, negative = cytotoxicity [%]
COC(=O)c1sccc1S(=O)(=O)NC(=O)Nc1nc(C)nc(OC)n1 | inactive | –
CCC(=O)O[C@H]1CC[C@H]2[C@@H]3CCC4=CC(=O)CC[C@]4(C)[C@H]3CC[C@]12C | 54.9 µM (active) and 21.3 µM (active) | –
C=CC(=O)OCCO | inactive | –
Nn1cnnc1 | inactive | –
c1ccc(P(c2ccccc2)c2ccccc2)cc1 | inactive | –
CCCCN(CCCC)N=O | inactive | –
c1nc[nH]n1 | – | -13.6
CCCCC(CC)COC(=O)Cl (stereo not given) | inactive | –
CCOc1cc(C=O)ccc1O | – | -8.48
C=C(C)[C@H]1Cc2c(ccc3c2O[C@@H]2COc4cc(OC)c(OC)cc4[C@@H]2C3=O)O1 | inactive | –
C=CCc1ccc(OC)cc1 | inactive | –
CCOP(=S)(OCC)O/N=C(\C#N)c1ccccc1 | inactive | –
Nc1ccc(-c2ccccc2)cc1 | – | -0.916
CCCCNC(=O)n1c(NC(=O)OC)nc2ccccc21 | inactive | –
Cc1ccccc1[N+](=O)[O-] | inactive | –
c1ccc(-c2cccc(-c3ccccc3)c2)cc1 | inactive | –
CC(O)CCO (stereo not given) | inactive | –
CCC(C)c1ccc(O)cc1 (stereo not given) | inactive | –
Cc1cc(C)cc(C)c1 | inactive | –
Nc1ccc(Cl)c(Cl)c1 | inactive | –

Compound | Potency | activity change, negative = cytotoxicity [%]
CC(C)(C)c1ccccc1O | inactive | –
C[C@]12CCC(=O)C[C@@H]1CC[C@@H]1[C@@H]2CC[C@]2(C)[C@@H](O)CC[C@@H]12 | inactive | –
CC(C)c1ccc(CO)cc1 | – | 15.2
CC(C)NC(C)C | inactive | –
c1ccc(N=Nc2ccccc2)cc1 | inactive | –
COP(=S)(OC)Oc1cc(Cl)c(Cl)cc1Cl | inactive | –
CC(C)N(C(=O)SCC(Cl)=C(Cl)Cl)C(C)C | inactive | –
CC(C)(OOC(C)(C)c1ccccc1)c1ccccc1 | inactive | –
CCOc1cc(Oc2ccc(C(F)(F)F)cc2Cl)ccc1[N+](=O)[O-] | inactive | –
Cc1cccc(N)c1N | inactive | –
O=P(O)(O)CCCl | inactive | –
Nc1ccc(-c2ccc(N)c(N)c2)cc1N | inactive | –
Nc1ccncc1 | inactive | –
c1ccc(NNc2ccccc2)cc1 | inactive | –
CCCCCCOC(=O)c1ccccc1C(=O)OCCCCCC | inactive | –
O=P(Oc1ccccc1)(Oc1ccccc1)Oc1ccccc1 | – | -8.83
COc1ccc(C(CN(C)C)C2(O)CCCCC2)cc1 (stereo not given) | inactive | –
C=CCN(CC=C)C(=O)C(Cl)Cl | inactive | –
CCOC(=O)C(C)OC(=O)c1cc(Oc2ccc(C(F)(F)F)cc2Cl)ccc1[N+](=O)[O-] (stereo not given) | inactive | –
N[C@@H](Cc1ccc(N(CCCl)CCCl)cc1)C(=O)O | inactive | –
